{
  "source": "PubChem BioAssay (Tox21)",
  "note": "Several values for one entry are separate records, joined by “and”; a condition that tells them apart may be missing. Identical values can stand only once. Results filed as inconclusive are left out. A call without a number means that no potency is given here. Some compounds were tested as several samples or in several runs, with calls that do not always agree. Activity calls are given as the source filed them. Calls come from the whole dose curve; as a rule, active = well fitted cell-killing curve with a large enough effect in the repeat runs; inconclusive = weak or mixed curves; inactive = flat fitted curve, though single readings scatter. Potency is the fitted concentration of half-maximal effect.",
  "data": [
    {"assay": "qHTS assay to identify small molecule antagonists of the estrogen related receptor (ERR) signaling pathway from Tox21 library - cell viability counter screen (AID 1224834); note: nearly all actives have a fitted effect of over 30% in size", "details": "ERR reporter cells viability, CellTiter-Fluor, 17.5 h; series mostly up to 92.4 µM", "source_text": "National Center for Advancing Translational Sciences [NCATS]\nNIH Chemical Genomics Center [NCGC]\nU.S. Environmental Protection Agency [EPA]\nNational Institutes of Environmental Health Sciences [NIEHS]\nNational Toxicology Program [NTP]\nU.S. Food and Drug Administration [FDA]\nEstrogen related receptors (ERRs), the first orphan nuclear receptors discovered, play an important role in the control of cellular energy metabolism. ERRs are required for high-energy production in response to the environmental challenges. ERR-alpha was also identified as an adverse marker for breast cancer progression; ERR-alpha-positive tumors have a poor prognosis. To screen and to identify environmental compounds that perturb the ERR signaling pathways could provide valuable information for potential therapeutic or preventive measures in the treatment of metabolic disease. To differentiate true ERR antagonists or agonist from cytotoxic substances, the assay is multiplexed with cell viability assay.\nTox21 Assay Protocol Summary:\nThe ERR cells were dispensed at 2,000 cells/5 ul/well in 1536-well white plates using a Multidrop dispenser. After the assay plates were incubated at a 37 C/5% CO2 incubator for 6 hours, 23 nL of compounds dissolved in DMSO, positive and negative controls or DMSO only was transferred to the assay plate by a pin tool. The plates were incubated at 37 C for 17.5 hours. 1 ul/well of CellTiter-Fluor reagent was added into the assay plates using a Flying Reagent Dispenser. After 30-minute incubation at 37 C/5% CO2, the fluorescence intensity in the plates was measured using a ViewLux plate reader.", "values": [
      {"smiles": "COC(=O)CC(=O)OC", "Potency": "inactive"},
      {"smiles": "c1ccc2c(c1)ccc1ncccc12", "Potency": "inactive"},
      {"smiles": "Oc1c(Cl)ccc(Cl)c1Cl", "Potency": "inactive"},
      {"smiles": "O=C(O)CCCC(=O)O", "Potency": "inactive"},
      {"smiles": "CCOC(=O)C(C)Oc1ccc(Oc2cnc3cc(Cl)ccc3n2)cc1", "note": "(stereo not given)", "Potency": "inactive"},
      {"smiles": "Nc1cc(Cl)c(N)c(Cl)c1", "Potency": "inactive"},
      {"smiles": "CCc1cccc2c3c([nH]c12)C(CC)(CC(=O)O)OCC3", "note": "(stereo not given)", "Potency": "inactive"},
      {"smiles": "C=C[C@H]1CN2CC[C@H]1C[C@@H]2[C@@H](O)c1ccnc2ccc(OC)cc12", "Potency": "inactive"},
      {"smiles": "CC(=O)Oc1ccc(C(c2ccc(OC(C)=O)cc2)c2ccccn2)cc1", "Potency": "inactive"},
      {"smiles": "CC1(C)NC(=O)N(c2ccc([N+](=O)[O-])c(C(F)(F)F)c2)C1=O", "Potency": "inactive"},
      {"smiles": "CC1(C)OC(=O)NC1=O", "Potency": "inactive"},
      {"smiles": "CCC(=O)O[C@H]1[C@H](O[C@@H]2[C@@H](C)[C@H](O[C@H]3C[C@@](C)(OC)[C@@H](O)[C@H](C)O3)[C@@H](C)C(=O)O[C@H](CC)[C@@](C)(O)[C@H](O)[C@@H](C)C(=O)[C@H](C)C[C@@]2(C)O)O[C@H](C)C[C@@H]1N(C)C", "Potency": "inactive"},
      {"smiles": "Nc1ccc2c(O)cc(S(=O)(=O)O)cc2c1", "Potency": "27.3 µM (active) and 30.6 µM (active)"},
      {"smiles": "C=CC(=O)OCCCC", "Potency": "inactive"},
      {"smiles": "CCO[Si](CCCNC(N)=O)(OCC)OCC", "Potency": "inactive"},
      {"smiles": "Cc1ccc(N)c([N+](=O)[O-])c1", "Potency": "inactive"},
      {"smiles": "NCCOCCO", "Potency": "inactive"},
      {"smiles": "CCCOCCO", "Potency": "inactive"},
      {"smiles": "Cc1ccc(C(C)(C)C)c(O)c1", "Potency": "inactive"},
      {"smiles": "CC(=O)[C@@]1(O)CC[C@H]2[C@@H]3C[C@H](C)C4=CC(=O)C=C[C@]4(C)[C@@]3(F)[C@@H](O)C[C@@]21C", "Potency": "inactive"},
      {"smiles": "Cc1ccc(C(C)(C)C)cc1", "Potency": "inactive"},
      {"smiles": "CCCCCCCCCCC(CO)CCCCCCCC", "note": "(stereo not given)", "Potency": "inactive"},
      {"smiles": "C=CCCCCCCCCCC", "Potency": "inactive"},
      {"smiles": "ClC/C=C/CCl", "Potency": "inactive"},
      {"smiles": "O=C(O)c1cc(=O)[nH]c(=O)[nH]1", "Potency": "inactive"},
      {"smiles": "c1ccc2cc3ccccc3cc2c1", "Potency": "inactive"},
      {"smiles": "Nc1ccc(N)c(Cl)c1", "Potency": "61 µM (active) and 54.5 µM (active)"},
      {"smiles": "CC(=O)O[C@]1(C(C)=O)CC[C@H]2[C@@H]3C=C(Cl)C4=CC(=O)CC[C@]4(C)[C@H]3CC[C@@]21C", "Potency": "61 µM (active)"},
      {"smiles": "Cc1ccc(/C(=C\\CN2CCCC2)c2ccccn2)cc1", "Potency": "inactive"},
      {"smiles": "O=Cc1ccccc1C=O", "Potency": "54.5 µM (active) and inactive"},
      {"smiles": "CCCCCCCCCCCCCO", "Potency": "inactive"},
      {"smiles": "Nc1cc([N+](=O)[O-])ccc1C(=O)O", "Potency": "inactive"},
      {"smiles": "COc1ccc2nc(N)sc2c1", "Potency": "inactive"},
      {"smiles": "CN1CCOCC1", "Potency": "inactive"},
      {"smiles": "CC(=O)[C@H]1CC[C@H]2[C@@H]3CC=C4C[C@@H](O)CC[C@]4(C)[C@H]3CC[C@]12C", "Potency": "inactive"},
      {"smiles": "CC(C)[N+](C)(CCOC(=O)C1c2ccccc2Oc2ccccc21)C(C)C", "Potency": "inactive"},
      {"smiles": "C=CCOC(=O)C(=C)C", "Potency": "inactive"},
      {"smiles": "Brc1nc2ccccc2s1", "Potency": "inactive"},
      {"smiles": "C1COCCN1", "Potency": "inactive"},
      {"smiles": "CCCN1C=CN(C)C1", "Potency": "inactive"}
    ]}
  ]
}
